Laboratory results from PubChem BioAssay.
Results filed as inconclusive are left out. Active and inactive are the calls of the source.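 How the source made its calls, unless noted: active means viability increase at or above a cutoff of the median across tested compounds plus 3 SD (cut at about 8.5% in these data, passing the limit was not always enough); inconclusive means some gains above the cutoff, reason not given; inactive means the rest.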

Assays:
[1] = reduced viability of SK-BR-3 breast cancer cells – cell-based, 24 h, human, pilot screen (AID 572;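 active means viability at or below 10% of carrier control in both of two separate runs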;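 further: compound exposure lasted between 18 and 24 h rather than exactly 24 h; 100% = carrier-treated control wells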); settings: SK-BR-3 viability, CellTiter-Glo luminescence, at 10 µM, stronger effect = lower value
[2] = HUVEC growth inhibition – cell-based, human, primary screen (AID 575;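 active means viability at or below 30% in both replicate assays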;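 further: 100% = median of untreated cell wells with 0.1% DMSO on each plate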); settings: HUVEC proliferation, CellTiter-Glo luminescence, 72 h; at 10 µM; stronger effect = lower value
[3] = H69AR cell proliferation blockers – human, duplicate replicates, primary screen (AID 580;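 active means viability at or under a set limit in both replicates, limit being median viability minus 3 SD, cut at about 48% in these data, passing the limit was not always enough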;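 further: 100% = mean luminescence of untreated wells and 0% = no signal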); settings: H69AR lung tumor cells viability, ATP luminescence, 72 h; at 10 µM; stronger effect = lower value
[4] = MRP1 drug-resistance reversers in H69AR cells – cell-based, doxorubicin co-treatment, pilot screen (AID 601;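 active means viability loss from added drug above about 55%, and viability with drug at most 40%, in both replicates, limit read from the data, passing the limit was not always enough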); settings: CellTiter-Glo, 72 h, at 10 µM; for differential viability (reversal): stronger effect = higher value
[5] = yeast transport mutant growth inhibition pilot in 384-well plates, post-Golgi transport modulator project (AID 636; in the data active means inhibition above about 31%); settings: absorbance 615 nm, about 18 h, stronger effect = higher value
[6] = growth suppression of yeast trafficking mutant, preliminary HTS, modulators of trafficking downstream of Golgi apparatus project, 1536-format plate, OD 615 nm (AID 637; in the data active means inhibition above about 30%); settings: yeast transport mutant growth, absorbance 615 nm, 18 h; stronger effect = higher value
[7] = S. cerevisiae growth inhibition in permissive medium (OD615), pilot counter-assay for S. cerevisiae lifespan shortening project, permissive growth control (AID 705;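 active means growth inhibition above 25% in both replicates, a cutoff set 3 SD above the mean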); settings: OD615, 24 h, at 10 µM, stronger effect = higher value
[8] = S. cerevisiae growth inhibition in restrictive medium, OD615, pilot screen, restrictive growth control, yeast lifespan reduction project (AID 706;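 active means growth inhibition above a set limit, 3 SD over mean compound inhibition, in both replicates, cut at about 43% in these data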;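 further: modified DeaD lifespan yeast strain shifted to restrictive glucose medium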); settings: OD615, 48 h, at 10 µM, stronger effect = higher value
[9] = doxorubicin toxicity protection in MRP-1 cells – H69AR cells, CellTiter-Glo, duplicate, MRP-1 activator project, pilot screen (AID 807); settings: H69AR viability with doxorubicin, CellTiter-Glo luminescence; at 10 µM; stronger effect = higher value;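 further: compound pretreatment 18-22 h then 72 h combined with doxorubicin; 0% = doxorubicin alone and 100% = vehicle without doxorubicin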
[10] = viability of HCT116 without oncogenic beta-catenin – human colon tumor cells, pilot screen (AID 823;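 active means cell viability at or below a set limit in both duplicate runs, the limit being the all-compound median minus 4 SD, cut at about 23% in these data, passing the limit was not always enough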;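 further: 0% = wells killed by 20 µM Hyamine and 100% = untreated DMSO cell wells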); settings: HCT116 beta-catenin knockout viability, CellTiter-Glo, 60 h; at 10 µM; stronger effect = lower value
[11] = viability of PTEN-null HCT116 cells – cell-based, HCT116 clonal line, CellTiter-Glo, pilot screen (AID 824;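 active means viability at or below 27.92% in each of two runs, the all-compound median minus 4 SD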;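 further: 0% = 20 µM Hyamine control and 100% = vehicle cell control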); settings: HCT116 PTEN-deleted viability, 60 h, at 10 µM, stronger effect = lower value
[12] = RAM pathway blockade in budding yeast – dse1pr::URA3 reporter, 5-FOA selection, pilot screen (AID 869;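 active means inhibition over a set limit, the all-compound mean plus 3 SD, in both replicate runs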;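 further: 0% = DMSO wells with no growth and 100% = 10 µM 1-NA-PP1 with full growth; RAM network block rescues cells from 5-FOA so hits raise OD615 growth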); settings: S. cerevisiae dse1pr::URA3 5-FOA growth, OD615, 2 d; at 10 µM; stronger effect = higher value; strain carries analog-sensitive mutant Cbk1 kinase
[13] = RAM signaling pathway blockade in yeast – S. cerevisiae, Pdr1DBD-CYC8 efflux-inhibited sensitized strain, primary screen (AID 1298;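 active means RAM network inhibition above 8.4% in each of two replicates, 3 SD over the compound average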;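 further: 0% = DMSO untreated cells without growth and 100% = 10 µM 1-NA-PP1 full growth; higher means more yeast growth rescued from 5-FOA killing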); settings: S. cerevisiae cbk1-as DSE1-URA3 strain, 5-FOA growth OD615, 2 d; at 50 µM; stronger effect = higher value
[14] = H69AR cells + 2 uM doxorubicin, measured here: viability with 2 uM doxorubicin, stronger effect = lower value
[15] = H69AR cells, compound alone cytotoxicity

Cc1ccc(C)n1-c1ccc(N2CCOCC2)cc1
93.4%: viability [4, 14]
inactive: viability [1] 104% | viability [2] 86.4% | viability [3] 77.9% | differential viability (reversal) ([4]; H69AR cells + 2 uM doxorubicin) -15.4% | inhibition [5] -6.35% | inhibition [6] -3.33% | growth inhibition [7] -10.4% | growth inhibition [8] -9.78% | viability increase [9] -7.18% | inhibition [12] 3.15% | RAM network inhibition [13] 7.34%
77.9%: viability [4, 15]
active: viability [10] 8.5% | viability [11] 8.6%

CCCc1cc(=O)oc2cc(C)cc(OC(=O)c3ccco3)c12
inactive: viability [1] 97% | viability [2] 62.2% | viability [3] 95.8% | differential viability (reversal) ([4]; H69AR cells + 2 uM doxorubicin) 9.31% | inhibition [5] -6.93% | inhibition [6] -7.82% | growth inhibition [7] -7.19% | growth inhibition [8] -12.2% | viability increase [9] -1.16% | viability [10] 96.7% | viability [11] 80.6% | inhibition [12] 3.94% | RAM network inhibition [13] 4.75%
86.5%: viability [4, 14]
95.8%: viability [4, 15]

CCOC(=O)N1CCN(C(=O)c2cnn(-c3ccccc3)c2NC(=O)c2ccccc2F)CC1
inactive: viability [1] 102% | viability [2] 98.8% | viability [3] 92% | differential viability (reversal) ([4]; H69AR cells + 2 uM doxorubicin) 12% | inhibition [5] -4% | inhibition [6] -0.73% | growth inhibition [7] 0.625% | growth inhibition [8] -2.95% | viability increase [9] -1.55% | viability [10] 99.4% | viability [11] 102% | inhibition [12] -0.065% | RAM network inhibition [13] 1.56%
92%: viability [4, 15]
80%: viability [4, 14]

CC(Sc1n[nH]c(=O)[nH]c1=O)C(=O)OCc1ccccc1 (stereo not given)
88.3%: viability [4, 14]
99.9%: viability [4, 15]
inactive: viability [1] 94% | viability [2] 116% | viability [3] 99.9% | differential viability (reversal) ([4]; H69AR cells + 2 uM doxorubicin) 11.6% | inhibition [5] -5.6% | inhibition [6] -0.18% | growth inhibition [7] -21.9% | growth inhibition [8] -8.41% | viability increase [9] 0.49% | viability [10] 103% | viability [11] 98.5% | inhibition [12] 1.66% | RAM network inhibition [13] 5.73%

Cc1ccc(C(=O)Nc2ccc(Cl)cn2)cc1S(=O)(=O)N1CCOCC1
93%: viability [4, 14]
81.5%: viability [4, 15]
inactive: viability [1] 90% | viability [2] 78.3% | viability [3] 81.5% | differential viability (reversal) ([4]; H69AR cells + 2 uM doxorubicin) -11.5% | inhibition [5] 0.39% | inhibition [6] 5% | growth inhibition [7] -3.23% | growth inhibition [8] 0.715% | viability increase [9] 1.52% | viability [10] 86.4% | viability [11] 79.9% | inhibition [12] 1.39% | RAM network inhibition [13] 5.97%

C#CCOC(=O)C1C2C=CC(C2)C1C(=O)O (stereo not given)
81.7%: viability [4, 14]
inactive: viability [1] 86% | viability [2] 109% | viability [3] 93.6% | differential viability (reversal) ([4]; H69AR cells + 2 uM doxorubicin) 11.9% | inhibition [5] -6.27% | inhibition [6] 1.45% | growth inhibition [7] 2.87% | growth inhibition [8] -1.21% | viability increase [9] 0.51% | viability [10] 103% | viability [11] 96.8% | inhibition [12] -0.215% | RAM network inhibition [13] 2.5%
93.6%: viability [4, 15]

CCOC(=O)C1=C(CS(=O)(=O)c2ccc(F)c(C)c2)NC(=O)NC1c1ccc(O)c(O)c1 (stereo not given)
inactive: viability [1] 112% | viability [2] 85.2% | viability [3] 92.6% | differential viability (reversal) ([4]; H69AR cells + 2 uM doxorubicin) 9.16% | inhibition [5] -4.13% | inhibition [6] -7.54% | growth inhibition [7] 0.775% | growth inhibition [8] -9.4% | viability increase [9] -1.64% | viability [10] 99.1% | viability [11] 94.8% | inhibition [12] -0.51% | RAM network inhibition [13] 1.66%
83.4%: viability [4, 14]
92.6%: viability [4, 15]

O=C(Cn1c(=O)sc2ccccc21)NCCOc1ccccc1F
85.8%: viability [4, 14]
inactive: viability [1] 102% | viability [2] 108% | viability [3] 99.4% | differential viability (reversal) ([4]; H69AR cells + 2 uM doxorubicin) 13.6% | inhibition [5] -1.82% | inhibition [6] -6.23% | growth inhibition [7] 7.09% | growth inhibition [8] 11.1% | viability increase [9] -0.76% | viability [10] 108% | viability [11] 98.4% | inhibition [12] 1.38% | RAM network inhibition [13] 10.5%
99.4%: viability [4, 15]

CC(=O)Nc1nnc(SCC(=O)NCC2CCCO2)s1 (stereo not given)
inactive: viability [1] 70% | viability [2] 105% | viability [3] 96.3% | differential viability (reversal) ([4]; H69AR cells + 2 uM doxorubicin) 3.56% | inhibition [5] 0.27% | inhibition [6] 7.64% | growth inhibition [7] -2.62% | growth inhibition [8] 2.21% | viability increase [9] -1.36% | viability [10] 100% | viability [11] 88.6% | inhibition [12] 0.925% | RAM network inhibition [13] -0.72%
92.7%: viability [4, 14]
96.3%: viability [4, 15]

COc1ccc(NC(=O)Nc2ccc(N3CCCC3=O)cc2)cc1OC
inactive: viability [1] 126% | viability [2] 104% | viability [3] 104% | differential viability (reversal) ([4]; H69AR cells + 2 uM doxorubicin) 15.2% | inhibition [5] -4.93% | inhibition [6] -3.64% | growth inhibition [7] -1.9% | growth inhibition [8] 3.45% | viability increase [9] -3.97% | viability [10] 107% | viability [11] 93.8% | inhibition [12] 0.135% | RAM network inhibition [13] 0.87%
104%: viability [4, 15]
89.1%: viability [4, 14]
